Test results as given in ChEMBL document CHEMBL3988442, “University of Dundee, Small-Polar-MMV Screening Library” (2021).
For some of these results: Potency and affinity values are given separately.

Legend:
Parameters in all cases: scale not given: direction of the effect not stated beside the values
[1] = molecular target: Protein translocase subunit SecA (Escherichia coli (strain K12)) (UniProt P10408); experiment: Assay to Identify E. coli SecA ATPase Inhibitors; type: functional; conditions: 30 µM
Chain of Protein translocase subunit SecA (Escherichia coli (strain K12)) (P10408 whole entry): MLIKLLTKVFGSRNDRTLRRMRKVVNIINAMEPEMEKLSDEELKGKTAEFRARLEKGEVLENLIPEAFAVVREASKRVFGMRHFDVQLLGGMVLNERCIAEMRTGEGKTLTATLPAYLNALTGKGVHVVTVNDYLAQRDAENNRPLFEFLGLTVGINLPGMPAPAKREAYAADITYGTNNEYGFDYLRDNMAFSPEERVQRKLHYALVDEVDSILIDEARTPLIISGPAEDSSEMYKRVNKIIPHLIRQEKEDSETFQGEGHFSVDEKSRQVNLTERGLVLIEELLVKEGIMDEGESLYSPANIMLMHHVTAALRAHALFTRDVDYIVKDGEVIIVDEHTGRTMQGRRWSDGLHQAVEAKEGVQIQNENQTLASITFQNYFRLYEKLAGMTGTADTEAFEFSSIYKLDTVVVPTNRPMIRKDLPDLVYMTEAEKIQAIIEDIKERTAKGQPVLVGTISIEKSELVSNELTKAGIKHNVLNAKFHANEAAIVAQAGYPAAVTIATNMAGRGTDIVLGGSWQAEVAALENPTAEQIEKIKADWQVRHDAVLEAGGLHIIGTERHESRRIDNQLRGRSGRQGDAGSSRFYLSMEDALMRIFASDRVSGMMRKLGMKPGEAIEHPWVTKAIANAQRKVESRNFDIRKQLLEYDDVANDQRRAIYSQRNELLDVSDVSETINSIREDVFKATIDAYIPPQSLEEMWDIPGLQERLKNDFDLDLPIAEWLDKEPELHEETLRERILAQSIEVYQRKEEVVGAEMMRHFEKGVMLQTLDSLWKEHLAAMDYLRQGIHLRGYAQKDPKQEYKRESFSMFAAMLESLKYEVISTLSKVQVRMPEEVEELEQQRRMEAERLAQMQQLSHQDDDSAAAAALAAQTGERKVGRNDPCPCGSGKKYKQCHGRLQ

[2] = molecular target: T1, Ubiquitin-activating enzyme e1, putative (Leishmania donovani (strain BPK282A1)) (UniProt E9BSI1); experiment: Leishmania donovani Ubiquitin Activating Enzyme (LdE1); type: functional; conditions: 30 µM
T1 sequence (whole entry): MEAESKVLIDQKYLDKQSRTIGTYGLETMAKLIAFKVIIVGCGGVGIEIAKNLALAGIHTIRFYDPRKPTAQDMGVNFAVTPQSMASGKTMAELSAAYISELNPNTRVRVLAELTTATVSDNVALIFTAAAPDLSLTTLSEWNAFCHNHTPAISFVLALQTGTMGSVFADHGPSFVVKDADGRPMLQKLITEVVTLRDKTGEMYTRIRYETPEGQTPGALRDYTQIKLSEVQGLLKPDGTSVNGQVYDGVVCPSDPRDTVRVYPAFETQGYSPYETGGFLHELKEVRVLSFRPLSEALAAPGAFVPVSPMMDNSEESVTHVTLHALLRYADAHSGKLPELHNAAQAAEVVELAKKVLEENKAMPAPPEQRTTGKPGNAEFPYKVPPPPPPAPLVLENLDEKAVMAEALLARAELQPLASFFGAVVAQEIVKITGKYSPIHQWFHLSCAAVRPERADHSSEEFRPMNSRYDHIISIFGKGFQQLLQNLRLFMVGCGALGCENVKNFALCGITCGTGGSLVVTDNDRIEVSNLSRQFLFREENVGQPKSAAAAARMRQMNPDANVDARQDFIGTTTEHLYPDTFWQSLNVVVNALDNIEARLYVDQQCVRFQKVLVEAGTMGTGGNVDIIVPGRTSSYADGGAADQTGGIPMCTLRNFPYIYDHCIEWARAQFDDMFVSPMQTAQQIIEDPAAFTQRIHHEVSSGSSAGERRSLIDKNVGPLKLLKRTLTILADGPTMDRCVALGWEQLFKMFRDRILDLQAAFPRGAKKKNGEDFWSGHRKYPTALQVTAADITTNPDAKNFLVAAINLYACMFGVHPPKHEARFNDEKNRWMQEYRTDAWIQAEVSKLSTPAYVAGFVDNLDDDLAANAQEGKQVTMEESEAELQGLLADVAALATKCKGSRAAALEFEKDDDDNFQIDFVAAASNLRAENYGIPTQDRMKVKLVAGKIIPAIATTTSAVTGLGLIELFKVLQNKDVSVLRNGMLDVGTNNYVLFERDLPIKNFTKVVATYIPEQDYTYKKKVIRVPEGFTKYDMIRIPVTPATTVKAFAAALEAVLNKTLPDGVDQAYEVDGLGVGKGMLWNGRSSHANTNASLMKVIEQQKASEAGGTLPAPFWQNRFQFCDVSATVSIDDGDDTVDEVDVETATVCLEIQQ

[3] = molecular target: AMP-activated protein kinase, AMPK (Homo sapiens) (UniProt P54646+O43741+P54619+Q9UGJ0+Q9Y478+Q13131+Q9UGI9); experiment: AMP-dependent Kinase enzyme assay. An in vitro enzyme assay that detects ADP turnover that is directly proportional to AMPK activity. This uses naive AMPK that is activated during the assay with MK-8722; type: functional; conditions: 30 µM
[4] = molecular target: Sialic acid-binding Ig-like lectin 9 (Homo sapiens) (UniProt Q9Y336); experiment: Hs-Siglec9 ALPHAscreen SOP 20170721; conditions: 10 µM
Chain of Sialic acid-binding Ig-like lectin 9 (Homo sapiens) (Q9Y336 whole entry): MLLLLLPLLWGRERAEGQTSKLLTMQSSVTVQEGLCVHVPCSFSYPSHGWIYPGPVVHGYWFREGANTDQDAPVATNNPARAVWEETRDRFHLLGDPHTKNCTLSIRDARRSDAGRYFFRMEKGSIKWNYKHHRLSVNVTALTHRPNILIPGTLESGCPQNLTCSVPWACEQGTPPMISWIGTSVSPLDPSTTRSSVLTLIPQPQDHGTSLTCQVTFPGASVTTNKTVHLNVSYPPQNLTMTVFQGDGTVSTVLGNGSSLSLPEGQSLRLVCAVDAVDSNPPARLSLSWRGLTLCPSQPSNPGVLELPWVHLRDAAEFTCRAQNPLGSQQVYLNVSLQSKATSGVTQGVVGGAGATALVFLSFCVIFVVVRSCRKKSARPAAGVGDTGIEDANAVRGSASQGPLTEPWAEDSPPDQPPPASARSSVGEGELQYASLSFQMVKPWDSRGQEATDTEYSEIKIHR

Trypanosoma cruzi = experiment: Trypanosoma cruzi phosphomannomutase and mannose-1-phosphate guanylyltransferase assay; type: functional; conditions: 10 µM
[5] = molecular target: T2, Arginase-2, mitochondrial (Homo sapiens) (UniProt P78540); experiment: in vitro enzyme assay to detect the production of urea directly proportional to the activity of Arginase II; type: functional; conditions: 33.3 µM; further: in the data most compounds retested in dose-response had high values
T2 sequence (whole entry): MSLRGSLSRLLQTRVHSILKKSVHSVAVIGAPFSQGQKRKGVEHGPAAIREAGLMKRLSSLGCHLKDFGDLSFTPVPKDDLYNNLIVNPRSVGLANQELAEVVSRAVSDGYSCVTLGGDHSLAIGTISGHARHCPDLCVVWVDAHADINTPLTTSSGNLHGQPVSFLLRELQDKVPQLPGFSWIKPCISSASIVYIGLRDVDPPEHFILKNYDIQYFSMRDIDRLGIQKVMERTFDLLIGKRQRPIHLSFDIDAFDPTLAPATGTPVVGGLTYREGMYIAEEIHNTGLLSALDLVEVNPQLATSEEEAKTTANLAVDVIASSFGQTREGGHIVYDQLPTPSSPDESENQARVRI

[6] = molecular target: T3, Proteasome subunit beta (Trypanosoma cruzi) (UniProt O96673); experiment: Trypanosoma cruzi proteasome chymotrypsin-like activity (TcProtChymo) assay.; further: in the data most compounds retested in dose-response had high values; type: functional; conditions: 9.37 µM
T3 sequence (whole entry): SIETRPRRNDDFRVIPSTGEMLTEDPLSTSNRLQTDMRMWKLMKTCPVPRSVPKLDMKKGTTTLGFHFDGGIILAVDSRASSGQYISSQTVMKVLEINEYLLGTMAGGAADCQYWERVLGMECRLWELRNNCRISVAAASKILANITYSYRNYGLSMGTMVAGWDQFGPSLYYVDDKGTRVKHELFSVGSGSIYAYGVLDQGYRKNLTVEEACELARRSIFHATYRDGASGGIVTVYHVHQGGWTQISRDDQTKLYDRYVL

Homo sapiens = organism: Homo sapiens; experiment: To identify inhibition of the IFN signalling (Jak-Stat) pathway via expression of an eGFP reporter gene under the control of an IFN-stimulated response element (ISRE) containing MxA promoter.; type: functional; conditions: 30 µM
[7] = molecular target: T4, Tyrosyl-tRNA synthetase, putative (Trypanosoma cruzi (strain CL Brener)) (UniProt Q4DSP6); experiment: Trypanosoma cruzi tyrosyl tRNA synthetase (TcYRS) _High Tyrosine SOP; type: functional; conditions: 30 µM; further: in the data most compounds retested in dose-response had high values
T4 sequence (whole entry): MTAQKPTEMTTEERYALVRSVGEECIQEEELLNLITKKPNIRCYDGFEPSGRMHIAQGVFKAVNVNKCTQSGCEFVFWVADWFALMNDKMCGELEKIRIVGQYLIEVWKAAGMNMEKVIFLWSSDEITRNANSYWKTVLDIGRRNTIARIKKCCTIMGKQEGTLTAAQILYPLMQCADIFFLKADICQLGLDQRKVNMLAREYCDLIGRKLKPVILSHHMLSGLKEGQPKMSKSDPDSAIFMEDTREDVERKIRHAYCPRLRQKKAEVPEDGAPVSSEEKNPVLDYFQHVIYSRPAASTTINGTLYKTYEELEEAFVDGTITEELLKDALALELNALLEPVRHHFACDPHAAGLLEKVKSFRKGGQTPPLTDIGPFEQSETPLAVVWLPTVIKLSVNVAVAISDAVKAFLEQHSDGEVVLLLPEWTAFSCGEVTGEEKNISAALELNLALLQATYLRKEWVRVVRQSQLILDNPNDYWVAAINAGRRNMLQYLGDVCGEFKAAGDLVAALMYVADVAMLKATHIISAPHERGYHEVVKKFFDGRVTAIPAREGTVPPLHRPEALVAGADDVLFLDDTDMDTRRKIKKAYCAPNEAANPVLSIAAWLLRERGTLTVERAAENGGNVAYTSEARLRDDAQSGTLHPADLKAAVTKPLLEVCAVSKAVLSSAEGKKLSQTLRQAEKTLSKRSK

[8] = molecular target: T4, Tyrosyl-tRNA synthetase, putative (Trypanosoma cruzi (strain CL Brener)); experiment: Trypanosoma cruzi tyrosyl tRNA synthetase (TcYRS) SOP; type: functional; conditions: 30 µM
[9] = molecular target: Chromo domain-containing protein 1 (Saccharomyces cerevisiae (strain ATCC 204508 / S288c) (Baker's yeast)) (UniProt P32657); experiment: ScCHD-1 Enzyme Inhibition Assay; type: functional; conditions: 30 µM; further: in the data most compounds retested in dose-response had high values
Chain of Chromo domain-containing protein 1 (Saccharomyces cerevisiae (strain ATCC 204508 / S288c) (Baker's yeast)) (P32657 whole entry, the tested form may be a part): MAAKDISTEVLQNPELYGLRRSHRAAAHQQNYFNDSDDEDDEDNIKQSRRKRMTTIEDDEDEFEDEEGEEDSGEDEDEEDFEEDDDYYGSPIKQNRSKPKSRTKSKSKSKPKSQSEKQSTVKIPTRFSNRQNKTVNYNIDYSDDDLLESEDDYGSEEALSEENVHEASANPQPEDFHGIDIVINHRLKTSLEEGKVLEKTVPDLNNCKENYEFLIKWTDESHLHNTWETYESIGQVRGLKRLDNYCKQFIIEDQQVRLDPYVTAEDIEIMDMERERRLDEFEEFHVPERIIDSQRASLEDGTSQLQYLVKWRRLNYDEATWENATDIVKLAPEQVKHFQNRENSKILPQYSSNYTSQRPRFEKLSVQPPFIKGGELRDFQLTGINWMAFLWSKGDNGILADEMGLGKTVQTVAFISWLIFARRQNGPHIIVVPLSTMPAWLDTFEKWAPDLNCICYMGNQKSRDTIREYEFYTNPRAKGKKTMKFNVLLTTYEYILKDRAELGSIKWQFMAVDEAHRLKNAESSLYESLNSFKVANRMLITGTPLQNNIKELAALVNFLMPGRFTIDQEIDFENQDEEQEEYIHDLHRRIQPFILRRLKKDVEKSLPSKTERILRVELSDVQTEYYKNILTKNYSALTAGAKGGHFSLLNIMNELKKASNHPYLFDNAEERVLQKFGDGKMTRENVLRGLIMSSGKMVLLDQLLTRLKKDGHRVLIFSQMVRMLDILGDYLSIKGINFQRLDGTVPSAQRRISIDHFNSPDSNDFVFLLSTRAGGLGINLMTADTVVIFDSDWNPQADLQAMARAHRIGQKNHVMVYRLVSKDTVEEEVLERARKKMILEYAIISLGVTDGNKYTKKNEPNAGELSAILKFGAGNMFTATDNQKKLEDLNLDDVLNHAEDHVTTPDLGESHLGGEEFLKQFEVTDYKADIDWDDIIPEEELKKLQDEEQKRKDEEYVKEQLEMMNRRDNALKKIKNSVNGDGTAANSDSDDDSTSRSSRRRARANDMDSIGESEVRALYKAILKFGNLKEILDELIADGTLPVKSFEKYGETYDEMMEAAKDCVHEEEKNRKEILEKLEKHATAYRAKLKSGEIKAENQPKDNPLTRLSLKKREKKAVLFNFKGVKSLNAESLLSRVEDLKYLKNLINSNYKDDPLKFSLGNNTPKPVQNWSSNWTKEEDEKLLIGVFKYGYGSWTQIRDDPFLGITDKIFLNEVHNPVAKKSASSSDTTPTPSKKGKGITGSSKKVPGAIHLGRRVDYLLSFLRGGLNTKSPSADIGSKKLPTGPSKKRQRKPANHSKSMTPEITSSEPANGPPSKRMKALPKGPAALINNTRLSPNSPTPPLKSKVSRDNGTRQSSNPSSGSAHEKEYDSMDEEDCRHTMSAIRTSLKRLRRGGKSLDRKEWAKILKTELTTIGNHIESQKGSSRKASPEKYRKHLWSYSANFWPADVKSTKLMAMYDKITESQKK

Row | Structure (SMILES) | Percent Effect [1] | Percent Effect [2] | Percent Effect [3] | Percent Effect [4] | Percent Effect (Trypanosoma cruzi) | Percent Effect [5] | Percent Effect [6] | Percent Effect (Homo sapiens) | Percent Effect [7] | Percent Effect [8] | Percent Effect [9]
1 | CCC(=O)N1CCC(Cc2ccccc2-c2ccccc2)(C(N)=O)C1 (stereo unspecified) | -3.32% | 13.3% | 10.4% | -2.64% | 3.94% | 7.69% | 8.37% | 16.6% | 1.06% | 16.7% | -4.71%
2 | CCOCC(=O)N1C[C@@H](O)[C@H](N(C)Cc2ccc(OC)cc2)C1 | -3.53% | 4.05% | 6.78% | 3.17% | -1.19% | 0.232% | 9.05% | 6.37% | 5.38% | 9.09% | -14.5%
3 | CC(C)c1cccc(CSc2nnc(CN3CCCC3=O)o2)n1 | 2.49% | -2.67% | -1.77% | -1.76% | -0.0974% | 5.21% | -0.174% | -2.67% | 1.64% | 1.24% | 0.138%
4 | Cc1cnc2n1CCN(C)C21CCN(C(=O)CC(C)C)CC1 | -2.76% | 8% | 2.31% | 1.76% | -5.21% | -26.3% | 8.38% | -3.36% | -1.04% | 15% | -7.37%
5 | COc1ccc(OC)c(-c2nc(CN(C)Cc3nncn3C)c(C)o2)c1 | -4.01% | 11% | 12% | -0.646% | -1.57% | 0.909% | 13.7% | -0.225% | 7.53% | 15% | -5.1%
6 | COc1ccc(C(C(=O)O)N2CCCN(C3CCCCC3)CC2)cn1 (stereo unspecified) | -1.53% | 13.5% | -8.59% | 8.33% | 6.55% | -6.2% | 15.5% | -5.05% | 2.15% | 21% | -12.3%
7 | COc1ccc(CN2C[C@H](OCC3CCOCC3)[C@H]3COC[C@H]32)cc1 | -0.325% | 0% | -1.04% | 9.22% | -0.992% | -3.99% | 15.3% | 3.85% | 11.5% | 11.1% | -1.49%
8 | CCc1ncnc2c1CCN(Cc1ccccn1)CC2 | -1.83% | -1.33% | -3.43% | -1.27% | -5.11% | -11.4% | 0% | -11.7% | -3.17% | -5.13% | -3.62%
9 | CC(C)c1noc(CN(Cc2cccs2)C2CC2)n1 | -4.69% | -5.2% | 7.3% | 44.2% | -5.61% | 4.14% | 5.16% | 18.1% | -4.3% | -8.64% | 2.56%
10 | Cc1cccc(CN2C[C@@H]3CN(C(=O)NC(C)C)C[C@@H]3C2=O)c1 | 0.524% | 5.2% | 3% | 7.17% | -1.87% | -35.9% | 11.2% | -7.06% | 6.45% | 13.6% | 1%
11 | CS(=O)(=O)NCC1CCCN(C(=O)Nc2ccccc2Cl)C1 (stereo unspecified) | -1.65% | 13.2% | 8.6% | 0.518% | 1.66% | -5.92% | 15.2% | 29.4% | 7.45% | 18.2% | -7.52%
